The values below come from PubChem BioAssay (NCATS).

Values joined by “and” are separate entries in the source; they are usually repeats but may differ in a detail not shown here. Identical values can stand only once. Records with an inconclusive call do not appear. A number with no mark means an inactive call. Active and inactive are the calls of the source. Unless noted, calls follow the shape of the dose curve; as a rule, active = well fitted curve in the direction sought with a large enough effect; inconclusive = small, poorly fitted or top-dose-only effect, or another doubt; inactive = no such curve, though single readings can be large; an effect the other way counts as inactive or inconclusive.

Test [1] in a line: Cell Viability - LYMP2-004 (AID 966). Also: nearly all actives have a fitted effect of over 65% in size. Also: potency is read from the fitted curve at half-maximal effect.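 As to activity change, negative = cytotoxicity: plate controls were DMSO only for no effect and tetraoctylammonium bromide control for full effect.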 In outline: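 Cells seeded 2500/well, rested 5 hr at 37 C, dosed across a concentration series, incubated 24 hr at 37 C, then CellTiter-Glo added for 30 min at room temperature and luminescence read. Hill fitting gave AC50.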
The nature of test [2]: Cell Viability - LYMP2-009 (AID 968). Also: nearly all actives have a fitted effect of over 55% in size. Also: potency is read from the fitted curve at half-maximal effect.
A short description of test [3]: Cell Viability - LYMP2-019 (AID 973). Also: nearly all actives have a fitted effect of over 55% in size. Also: potency is read from the fitted curve at half-maximal effect.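 As to activity change, negative = cytotoxicity: 0% = DMSO alone and full effect = 92 µM tetraoctylammonium bromide.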 In outline: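 Luminescent ATP read-out (CellTiter-Glo, 30 min room temperature) served as the viability measure after 24 hr treatment of lymphoblastoid cells at 37 C. Concentration-response data were fitted to the Hill equation for AC50.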
Test [4] can be described thus: Cell Viability - LYMP2-025 (AID 976). Also: potency is read from the fitted curve at half-maximal effect.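 As to activity change, negative = cytotoxicity: plate controls were DMSO only for no effect and tetraoctylammonium bromide control for full effect.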 In outline: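 Seed 2500 LYMP2-025 cells/well; 5 hr at 37 C; add compound; 24 hr at 37 C; add CellTiter-Glo; 30 min RT; read luminescence. AC50 from Hill-modelled concentration-response.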
Test [5] in a line: Cell Viability - LYMP2-002 (AID 977).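 Also: compound exposure lasted 24 h at 37 °C.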 Also: potency is read from the fitted curve at half-maximal effect. In outline:
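Human lymphoblastoid LYMP2-002 cells, 2500 per well, exposed to compounds for 24 h at 37 C in complete medium; viability read as intracellular ATP by CellTiter-Glo luminescence, AC50 from Hill fits.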

In test [6] the target is Glucocorticoid receptor (Homo sapiens) (UniProt P04150). Briefly: qHTS assay for small molecule agonists of glucocorticoid receptor signaling (AID 588532; active = well fitted curve in the direction sought with a large enough effect in the signal ratio, with a control signal flat; the % refers to the signal ratio;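 also: 100% = dexamethasone at 0.1 µM and 0% = DMSO only wells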). The note with it: HeLa MMTV-bla, beta-lactamase ratio, agonist, 18 h; stronger effect = higher value; percent of dexamethasone control, DMSO zero. In outline: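 HeLa GRE-bla reporter cells; 18 h compound exposure at 37 C; 2 h CCF4 loading at room temperature; fluorescence at 460 and 530 nm; EC50 by Hill equation.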

The target of test [7] is Voltage-gated inwardly rectifying potassium channel KCNH2 (Homo sapiens) (UniProt Q12809). Briefly: qHTS Assay for Small Molecule Inhibitors of the Human hERG Channel Activity (AID 588834).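 Also: lower thallium flux fluorescence means stronger hERG block; nearly all actives have a fitted effect of over 50% in size.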 Also: potency is read from the fitted curve at half-maximal effect. The method, boiled down:
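U2OS cells BacMam-transduced with hERG, 2000 cells/well, compound ~10 min at 37 °C before stimulation buffer. FluxOR thallium flux fluorescence read kinetically on FDSS; decrease indicates block; AC50 from Hill fits.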

A short description of test [8]: qHTS assay for small molecule disruptors of the mitochondrial membrane potential - 1 hr assay (AID 651754; calls by dose curve; also: % is scaled to controls: 0 for no effect and ±100 for the full control effect; nearly all actives have a fitted effect of over 35% in size). The method, boiled down:
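HepG2, 2,000 cells/well, overnight attachment; cpd or DMSO 1 hr, 37C/5% CO2; Mito-MPS dye 30 min, 37C; fluorescence monomer (490/535) and aggregate (540/590).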

Test [9] addresses Nuclear receptor ROR-gamma (Homo sapiens) (UniProt P51449). Briefly: qHTS assay for small molecule antagonists of the retinoid-related orphan receptor gamma (ROR-gamma) signaling pathway (AID 651802). Also: nearly all actives have a fitted effect of over 60% in size. Also: potency is read from the fitted curve at half-maximal effect. In outline: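 CHO, TET-inducible ROR + RORE-LUC reporter, 1536-well qHTS. Compound pinned, doxycycline added, 16hr 37C/5% CO2. ONE-Glo, 30 min RT, luminescence; signal drop scored as antagonism.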

Test [10] in a line: qHTS assay for small molecule agonists of the antioxidant response element (ARE) signaling pathway measured by Nrf2-dependant transcriptional activity (AID 720636; active = well fitted curve in the direction sought with a large enough effect in the repeat runs; an effect the other way counts as inactive or inconclusive; also: % of control where 0% means no effect). In outline:
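ARE-luc HepG2 cells carrying an Nrf2-responsive luciferase reporter, in medium with 1% dialyzed FBS, exposed to compound for 16 hr at 37 C, 5% CO2. Luminescence read 30 min after ONE-Glo addition.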

Test [11] is described as follows: qHTS assay for small molecule antagonists of the retinoid-related orphan receptor gamma (ROR-gamma) signaling pathway - cell viability counter screen (AID 720652; active = well fitted curve in the direction sought with a large enough effect in the repeat runs; an effect the other way counts as inactive or inconclusive;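 also: compound exposure lasted 16 hr before ATP read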; also: potency is read from the fitted curve at half-maximal effect; as to activity change, negative = cytotoxicity: % is scaled to controls: 0 for no effect and ±100 for the full control effect). In outline: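 Luminescence from CellTiter-Glo after 30 min at room temperature reported cellular ATP as the cytotoxicity measure. Cells were the CHO reporter line with doxycycline-induced ROR-gamma expression, exposed to compound for 16 hr at 37 C.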

Test [12] can be described thus: qHTS assay for small molecule agonists of the antioxidant response element (ARE) signaling pathway measured by Nrf2-dependant transcriptional activity - cell viability counter screen (AID 720653; active = well fitted curve in the direction sought with a large enough effect in the repeat runs; an effect the other way counts as inactive or inconclusive; also: potency is read from the fitted curve at half-maximal effect; as to max response: % is scaled to controls: 0 for no effect and ±100 for the full control effect). The conditions noted are these: ARE-bla HepG2 viability, CellTiter-Glo ATP luminescence, 16 h; max response: stronger effect = lower value. In outline: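 ARE-bla HepG2 cells treated with compounds for 16 h at 37C; this counter screen measures viability as intracellular ATP by CellTiter-Glo luminescence after 30 min at room temperature.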

Test [13] in a line: Cell Viability - Hek293 (AID 427;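 active = compounds whose dose-response curve shows a full or clear partial loss of cell viability, called from curve shape rather than a numeric limit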;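 also: potency is read from the fitted curve at half-maximal effect; cells exposed to compound for 40 hours at 37 °C before reading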). The note with it: qHTS. The method, boiled down: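 Luminescent ATP content (CellTiter-Glo, 20 min at room temperature) was measured after a 40 hr, 37 °C compound exposure of HEK293 cells. AC50 values came from Hill-equation fits of qHTS concentration-response data normalized to DMSO and 100 uM tamoxifen.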
The nature of test [14]: Cell Viability - Mesenchymal (AID 546).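 Also: cells exposed to compound for 40 hours before reading.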 Also: potency is read from the fitted curve at half-maximal effect.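 As to activity change, negative = cytotoxicity: 0% = DMSO only and -100% = 100 µM tamoxifen.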 The conditions noted are these: mesenchymal cells viability, qHTS; activity change, negative = cytotoxicity: at 91.7 µM (top of the series). The method, boiled down: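 Human kidney mesenchymal cells from normal renal glomeruli, 1000 cells/well, rested 5 hr at 37 °C, then treated 40 hr at 37 °C in complete medium. Cellular ATP read by CellTiter-Glo luminescence; AC50 from Hill-equation fits.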

Test [15] is described as follows: MultiTox-Fluor Cytotoxicity Assay - LYMP1-001 - Dead Cells (AID 946). Also: potency is read from the fitted curve at half-maximal effect. In outline:
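Cytotoxicity as increased dead-cell protease fluorescence (bis-AAF-R110, 485/520 nm), read 60 min after MultiTox-Fluor reagent. Human lymphoblastoid line exposed 16 h; Hill-fitted AC50, with DMSO as 0% and 15 uM tetraoctylammonium bromide as 100%.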

Test [16] in a line: Cell Viability - LYMP2-005 (AID 967). Also: potency is read from the fitted curve at half-maximal effect. The method, boiled down: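 Human lymphoblastoid LYMP2-005 cells, 2,500 per well in complete medium, rested 5 h at 37C then compound-treated 24 h at 37C. Intracellular ATP read by CellTiter-Glo luminescence after 30 min at room temperature; AC50 from Hill-equation fits of concentration-response data.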
A short description of test [17]: Cell Viability - LYMP2-011 (AID 969). Also: nearly all actives have a fitted effect of over 60% in size. Also: potency is read from the fitted curve at half-maximal effect. The method, boiled down: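 2500 cells/well, 5 hr 37 C; compound added, 24 hr 37 C; CellTiter-Glo 30 min RT; luminescence. qHTS concentration-response, Hill-equation AC50. Tetraoctylammonium bromide positive control.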
Test [18] can be described thus: Cell Viability - LYMP2-015 (AID 971). Also: nearly all actives have a fitted effect of over 55% in size. Also: potency is read from the fitted curve at half-maximal effect. In outline:
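Luminescent ATP read-out (CellTiter-Glo) served as the viability measure after lymphoblastoid cells were exposed to compounds for 24 hours at 37 C. Concentration-response data were fitted with the Hill equation to give AC50.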

Test [19] can be described thus: Cell Viability - LYMP2-017 (AID 972). Also: nearly all actives have a fitted effect of over 55% in size. Also: potency is read from the fitted curve at half-maximal effect. As to activity change, negative = cytotoxicity: % is scaled to controls: 0 for no effect and ±100 for the full control effect. The method, boiled down:
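2500 cells/well, 5 h 37 C; cpd 24 h 37 C in complete medium; CellTiter-Glo, 30 min RT; luminescence (ATP). AC50 via Hill fit, qHTS.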

A short description of test [20]: Cell Viability - LYMP2-026 (AID 989). Also: nearly all actives have a fitted effect of over 50% in size. Also: potency is read from the fitted curve at half-maximal effect. In outline:
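Luminescent ATP signal (CellTiter-Glo, 30 min room temperature) measures viable lymphoblastoid cells after 24 hr compound treatment at 37 C. Decreased ATP reflects acute toxicity; AC50 values come from Hill-equation modeling.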

Glucocorticoid receptor (Homo sapiens), sequence (P04150 whole entry, looked up): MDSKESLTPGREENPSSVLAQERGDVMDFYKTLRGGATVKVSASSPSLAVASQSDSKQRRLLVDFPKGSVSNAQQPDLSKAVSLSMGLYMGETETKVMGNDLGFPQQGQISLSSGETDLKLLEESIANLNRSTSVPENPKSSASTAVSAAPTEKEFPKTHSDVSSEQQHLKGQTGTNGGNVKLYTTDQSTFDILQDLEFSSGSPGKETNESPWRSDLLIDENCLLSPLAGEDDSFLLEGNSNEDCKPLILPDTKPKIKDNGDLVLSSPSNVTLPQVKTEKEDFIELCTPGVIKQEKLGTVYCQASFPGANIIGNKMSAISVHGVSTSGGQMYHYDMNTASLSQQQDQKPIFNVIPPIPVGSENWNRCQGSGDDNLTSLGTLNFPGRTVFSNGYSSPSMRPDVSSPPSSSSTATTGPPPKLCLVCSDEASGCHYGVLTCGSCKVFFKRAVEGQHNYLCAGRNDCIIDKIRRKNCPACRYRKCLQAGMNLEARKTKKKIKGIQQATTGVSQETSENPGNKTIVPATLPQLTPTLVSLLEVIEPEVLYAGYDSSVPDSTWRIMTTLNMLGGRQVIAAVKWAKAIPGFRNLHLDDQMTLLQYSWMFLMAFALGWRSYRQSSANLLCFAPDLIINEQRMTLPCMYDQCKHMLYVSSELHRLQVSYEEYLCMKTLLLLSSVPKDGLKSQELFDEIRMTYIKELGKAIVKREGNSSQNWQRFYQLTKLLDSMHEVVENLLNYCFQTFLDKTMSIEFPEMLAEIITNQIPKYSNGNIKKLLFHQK
Voltage-gated inwardly rectifying potassium channel KCNH2 (Homo sapiens), sequence (Q12809 whole entry, looked up): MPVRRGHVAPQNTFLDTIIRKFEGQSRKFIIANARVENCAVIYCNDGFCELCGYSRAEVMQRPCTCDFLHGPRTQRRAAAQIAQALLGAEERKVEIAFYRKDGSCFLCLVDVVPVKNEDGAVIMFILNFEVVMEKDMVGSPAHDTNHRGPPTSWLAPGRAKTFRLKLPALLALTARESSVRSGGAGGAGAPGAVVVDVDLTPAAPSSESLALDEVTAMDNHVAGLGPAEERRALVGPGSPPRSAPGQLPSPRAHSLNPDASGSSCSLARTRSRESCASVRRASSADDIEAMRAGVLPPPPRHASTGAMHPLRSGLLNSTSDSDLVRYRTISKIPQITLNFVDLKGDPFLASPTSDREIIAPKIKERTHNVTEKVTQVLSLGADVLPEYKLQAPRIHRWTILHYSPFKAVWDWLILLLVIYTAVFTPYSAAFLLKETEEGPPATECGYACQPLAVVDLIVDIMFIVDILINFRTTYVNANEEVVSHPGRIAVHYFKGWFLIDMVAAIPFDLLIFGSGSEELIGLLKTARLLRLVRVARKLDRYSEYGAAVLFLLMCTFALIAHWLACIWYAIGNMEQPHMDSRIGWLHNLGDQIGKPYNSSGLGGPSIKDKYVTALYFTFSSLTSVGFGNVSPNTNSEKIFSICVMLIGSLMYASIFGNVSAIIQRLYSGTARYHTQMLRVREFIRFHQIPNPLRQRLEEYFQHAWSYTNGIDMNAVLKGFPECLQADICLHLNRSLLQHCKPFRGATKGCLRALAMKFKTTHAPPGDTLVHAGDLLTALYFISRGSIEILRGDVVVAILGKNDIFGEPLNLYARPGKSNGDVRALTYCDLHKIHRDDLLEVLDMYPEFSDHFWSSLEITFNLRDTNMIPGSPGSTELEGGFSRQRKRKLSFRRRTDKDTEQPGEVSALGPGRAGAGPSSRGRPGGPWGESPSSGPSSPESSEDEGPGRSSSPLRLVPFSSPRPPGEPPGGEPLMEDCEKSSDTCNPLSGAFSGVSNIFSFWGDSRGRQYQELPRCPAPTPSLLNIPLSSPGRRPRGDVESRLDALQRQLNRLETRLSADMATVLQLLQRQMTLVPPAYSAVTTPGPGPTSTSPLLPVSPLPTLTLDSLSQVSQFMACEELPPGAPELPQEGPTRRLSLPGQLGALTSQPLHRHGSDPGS
Nuclear receptor ROR-gamma (Homo sapiens), sequence (P51449 whole entry, looked up): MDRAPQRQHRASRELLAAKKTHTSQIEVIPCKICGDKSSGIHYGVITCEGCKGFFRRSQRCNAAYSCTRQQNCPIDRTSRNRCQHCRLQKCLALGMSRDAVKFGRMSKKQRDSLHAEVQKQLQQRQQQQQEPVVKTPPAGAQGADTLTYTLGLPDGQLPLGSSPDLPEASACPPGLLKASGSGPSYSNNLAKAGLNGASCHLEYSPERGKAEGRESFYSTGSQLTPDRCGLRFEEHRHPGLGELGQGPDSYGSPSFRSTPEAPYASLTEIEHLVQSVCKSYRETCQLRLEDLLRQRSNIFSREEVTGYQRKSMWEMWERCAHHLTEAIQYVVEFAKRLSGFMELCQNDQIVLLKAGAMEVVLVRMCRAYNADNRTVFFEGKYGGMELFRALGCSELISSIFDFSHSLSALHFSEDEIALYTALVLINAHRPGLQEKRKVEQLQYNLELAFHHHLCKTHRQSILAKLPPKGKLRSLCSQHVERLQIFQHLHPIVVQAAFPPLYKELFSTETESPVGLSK

Take `CO[C@H]1/C=C/O[C@@]2(C)Oc3c(C)c(O)c4c(O)c(c5c(c4c3C2=O)NC2(CCN(CC(C)C)CC2)N=5)=NC(=O)/C(C)=C\C=C\[C@H](C)[C@H](O)[C@@H](C)[C@@H](O)[C@@H](C)[C@H](OC(C)=O)[C@@H]1C`: the Potency result in [1], in test [2], in test [3], in [4], in test [5] and in test [7] was “inactive” throughout. Besides, the Potency entry in test [8], in test [9], in [10] and in [11] was “inactive” each time. For the same compound, the activation in test [6] was -2.4%. The max response in [12] is -17.5%.

For the compound `O=C=Nc1ccc(Cc2ccc(N=C=O)cc2)cc1`, the Potency in [13] was more than 92 µM. Also, the Potency entry in test [14], in test [15], in [1], in test [16], in test [2] and in test [17] was “inactive” throughout. For the same compound, the Potency entry in [18], in test [19], in test [3], in test [4], in test [5] and in test [20] was “inactive” each time. Besides, the Potency entry in test [8], in test [9], in test [10] and in [11] was “inactive” throughout. For the same compound, the activation in [6] is 5.29% and -5.07%. Further, the max response in test [12] is -1.3% and -0.206%.

As to `O=C1OC2(c3cc(Br)c(O)c(Br)c3Oc3c2cc(Br)c(O)c3Br)c2c(Cl)c(Cl)c(Cl)c(Cl)c21`, the Potency in test [13] was more than 92 µM; in [7] it was 3.98 µM (active). For the same compound, the Potency entry in test [15], in test [16], in [17], in [19], in test [20] and in [9] was “inactive” in each case. Moreover, the Potency entry in test [10] is “inactive”. Moreover, in test [6], the activation is 0.908%. Besides, the max response in test [12] was -22.4%.

On to `CC/C(=C(\c1ccccc1)c1ccc(OCCN(C)C)cc1)c1ccc(O)cc1`, for which the Potency in test [14] is 31.6 µM (active). In test [6], the activation was 5.28%. Besides, the Potency result in test [8] was “inactive”.

`C/C=C1\C(=O)C[C@H]2[C@@H]3CCC4=CC(=O)CC[C@]4(C)[C@H]3CC[C@]12C`: the Potency result in [14], in [16], in [2], in test [18], in [4] and in test [5] was “inactive” throughout. The Potency entry in test [20] and in [8] was “inactive” each time. Also, the Potency is 50.1 µM (active) in test [15], 35.5 µM (active) in [7] and 33.5 µM (active) in test [9]. Further, the max response in test [12] was -11.4%.

On to `O=C1OC(O)C(C(Cl)Cl)=C1Cl` (stereo not given), for which the Potency in test [1] was 12.6 µM (active); in test [16], 15.8 µM (active); in [2], 25.1 µM (active); in test [17], 25.1 µM (active); in [18] it was 25.1 µM (active); in test [19] it was 25.1 µM (active). For the same compound, the Potency was 25.1 µM (active) in test [3]; 31.6 µM (active) in test [4]; 25.1 µM (active) in test [5]; 25.1 µM (active) in test [20]; 26.6 µM (active) in test [11]. In test [6], the activation is -17.9%. The Potency result in test [7] and in test [8] was “inactive” in each case. Moreover, the max response in test [12] was -27.5%.

Consider `CCC(C)Nc1ccc(NC(C)CC)cc1` (stereo not given), for which the Potency was 19.3 µM (active) in test [13]; 12.6 µM (active) in test [14]; 6.31 µM (active) in [1]; 6.31 µM (active) in [16]; 3.98 µM (active) in test [2]; 6.31 µM (active) in test [17]. Besides, the Potency in test [18] is 3.98 µM (active); in [19], 3.98 µM (active); in test [3], 5.01 µM (active); in test [4] it was 7.94 µM (active); in [5] it was 3.98 µM (active); in test [20], 7.94 µM (active). The Potency in test [7] was 14.1 µM (active); in test [9] it was 13.3 µM (active); in [11], 8.41 µM (active); in [12] it was 22.4 µM (active). Moreover, the activation in [6] is 1.29% and -5.53%. Also, the Potency entry in test [10] is “inactive”.
